Assay results reported in PubChem BioAssay (Tox21).
Values joined by “and” are separate entries in the source; they are usually repeats but may differ in a detail not shown here. Equal entries are not always repeated. Records with an inconclusive call do not appear. Active and inactive are the calls of the source. Unless noted, calls follow the shape of the dose curve; as a rule, active = well fitted curve in the direction sought with a large enough effect in the repeat runs; inconclusive = weak or mixed curves; inactive = no such curve, though single readings can be large; an effect the other way counts as inactive or inconclusive.

Columns and labels:
[1] = biological target: Thyrotropin receptor (Homo sapiens) (UniProt P16473); assay: qHTS assay to identify small molecule agonists of the thyroid stimulating hormone receptor (TSHR) signaling pathway (AID 1224843; calls by dose curve; also: nearly all actives have a fitted effect of over 45% in size)
Thyrotropin receptor (Homo sapiens), sequence (P16473 whole entry, looked up): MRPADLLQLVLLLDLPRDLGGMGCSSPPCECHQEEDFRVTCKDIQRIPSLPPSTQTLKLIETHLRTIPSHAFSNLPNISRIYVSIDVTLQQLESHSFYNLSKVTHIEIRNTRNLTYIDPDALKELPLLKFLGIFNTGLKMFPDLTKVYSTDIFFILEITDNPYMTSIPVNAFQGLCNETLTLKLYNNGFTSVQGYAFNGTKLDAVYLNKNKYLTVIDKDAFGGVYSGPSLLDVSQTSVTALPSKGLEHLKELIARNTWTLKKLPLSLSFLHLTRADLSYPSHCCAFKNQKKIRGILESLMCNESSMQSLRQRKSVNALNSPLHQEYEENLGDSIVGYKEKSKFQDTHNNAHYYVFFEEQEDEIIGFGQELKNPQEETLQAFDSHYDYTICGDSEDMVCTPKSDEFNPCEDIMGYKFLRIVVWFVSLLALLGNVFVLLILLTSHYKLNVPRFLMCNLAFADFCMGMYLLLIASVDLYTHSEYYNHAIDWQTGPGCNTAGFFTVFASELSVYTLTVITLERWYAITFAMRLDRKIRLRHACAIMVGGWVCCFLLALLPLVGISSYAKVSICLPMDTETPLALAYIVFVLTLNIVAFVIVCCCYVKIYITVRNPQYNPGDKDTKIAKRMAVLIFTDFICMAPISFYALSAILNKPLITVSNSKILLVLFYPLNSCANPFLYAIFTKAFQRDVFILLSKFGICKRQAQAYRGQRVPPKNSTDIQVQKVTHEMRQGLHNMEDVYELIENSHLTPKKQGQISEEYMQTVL
Procedure, shortened: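 Agonist activity read as cAMP rise via d2/cryptate HTRF competition, 1 h room-temperature detection, in HEK293 cells expressing TSHR. Fifteen-point titrations, each run in triplicate, with a 30 min room-temperature incubation beforehand.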

[2] = qHTS assay to identify small molecule agonists of the hypoxia (HIF-1) signaling pathway - cell viability counter screen (AID 1224844; calls by dose curve; also: nearly all actives have a fitted effect of over 50% in size)
Procedure, shortened: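 Same wells as the HIF-1 reporter screen; ME-180 cells carrying HRE-bla, 17 hr treatment at 37C; CellTiter-Glo luminescence read after 30 min at room temperature.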

[3] = qHTS assay to identify small molecule agonists of H2AX (AID 1224845; active = well fitted activation curve with a large enough effect in the signal ratio in the repeat runs, not every such curve was filed as active; the % refers to the signal ratio)
Procedure, shortened: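 Phospho-H2AX Ser139 measured by HTRF (ex 320 nm; em 665 and 620 nm) after 24 hr antibody incubation. Compounds, 15 concentrations, 0.76% DMSO, were applied to CHO-K1 cells for 3hr at 37C before lysis.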

[4] = qHTS assay to identify small molecule agonists of the hypoxia (HIF-1) signaling pathway (AID 1224846; active = well fitted activation curve with a large enough effect in the signal ratio in the repeat runs, not every such curve was filed as active; the % refers to the signal ratio)
Procedure, shortened: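 In ME-180 cells bearing an HRE-bla construct, 17 h treatment with DMSO-dissolved compounds at 37C was followed by CCF4-AM loading to quantify reporter induction.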

[5] = qHTS assay to identify small molecule agonists of H2AX - cell viability counter screen (AID 1224847; calls by dose curve;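 also: wild-type CHO-K1 cells; top concentration of the series differs between compounds; nearly all actives have a fitted effect of over 30% in size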)
Procedure, shortened: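 For this counter screen, overnight-attached CHO-K1 cells received test compounds (15 concentrations, 0.76% DMSO final); 3 hr later at 37C, CellTiter-Glo reagent was added and luminescence recorded after 30 min at room temperature.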

[6] = qHTS assay to identify small molecule antagonists of the estrogen related receptor (ERR) signaling pathway from Tox21 library (AID 1224848); also: nearly all actives have a fitted effect of over 50% in size
Procedure, shortened: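 Luciferase luminescence (ONE-Glo, 30 min room temperature) was the read-out. Cells of the NTP-supplied ERR line, 2,000 per well, were given 6 h at 37 C before compound addition in DMSO and 18 h exposure at 37 C.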

[7] = qHTS assay to identify small molecule agonists of the estrogen related receptor (ERR) signaling pathway from Tox21 library (AID 1224849; calls by dose curve; also: nearly all actives have a fitted effect of over 15% in size); settings: ERR reporter cell line, ONE-Glo luciferase, 18 h; at 92.4 µM (top of the series) unless noted
Procedure, shortened: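 Reporter cells (ERR, NTP source) treated with Tox21 10K compounds 18 h, 37 C. Readout: ONE-Glo luminescence, 30 min RT.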

[8] = qHTS RealTime-Glo MT Cell Viability Assay in HepG2 cells - 24 hour (AID 1224867); also: nearly all actives have a fitted effect of over 50% in size
Procedure, shortened: (§1)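 HepG2 cells (600/well) were dispensed with RealTime-Glo reagents, incubated 5 h at 37 °C, then treated with compounds in DMSO for up to 40 h. Nonlytic NanoLuc luminescence reflecting viable cells was read at each stated time point.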

[9] = A CellTox Green Cytotoxicity Assay to monitor cytotoxicity in HEK293 cells - 0 hour (AID 1224869); also: nearly all actives have a fitted effect of over 50% in size
Procedure, shortened: (§2)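 Homogeneous no-lysis format: HEK293 cell suspension mixed with CellTox Green reagent, seeded, incubated 5 h at 37 C/5% CO2, then dosed by pintool with compound in DMSO.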

[10] = qHTS RealTime-Glo MT Cell Viability Assay in HepG2 cells - 40 hour (AID 1224870); also: nearly all actives have a fitted effect of over 50% in size
Procedure, shortened: (§3)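 Real-time viability: cells seeded at 600 per well together with NanoLuc and cell-permeant prosubstrate, compounds added after 5 h incubation. Luminescence tracked at 0, 8, 16, 24, 32 and 40 h of exposure.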

[11] = A CellTox Green Cytotoxicity Assay to monitor cytotoxicity in HEK293 cells - 40 hour (AID 1224871); also: nearly all actives have a fitted effect of over 45% in size
Procedure, shortened: as §2

[12] = qHTS RealTime-Glo MT Cell Viability Assay in HEK293 cells - 16 hour (AID 1224872)
Procedure, shortened: (§4)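 HEK293 cells seeded with NanoLuc/prosubstrate reagent, rested 5 h at 37 C, then dosed and kept at 37 C up to 40 h. Nonlytic real-time luminescence from viable cells read at 0, 8, 16, 24, 32 and 40 h.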

[13] = qHTS RealTime-Glo MT Cell Viability Assay in HepG2 cells - 8 hour (AID 1224873); also: nearly all actives have a fitted effect of over 55% in size
Procedure, shortened: as §3

[14] = qHTS RealTime-Glo MT Cell Viability Assay in HEK293 cells - 40 hour (AID 1224874); settings: RealTime-Glo luminescence; max response: stronger effect = lower value; also: nearly all actives have a fitted effect of over 50% in size
Procedure, shortened: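 Measured as luminescence from the same continuously cultured HEK293 wells at successive time points (0, 8, 16, 24, 32, 40 h) after compound addition. Reagent present from seeding; dosing at 5 h; incubation 37 C.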

[15] = A CellTox Green Cytotoxicity Assay to monitor cytotoxicity in HEK293 cells - 24 hour (AID 1224875); also: nearly all actives have a fitted effect of over 45% in size
Procedure, shortened: as §2

[16] = A CellTox Green Cytotoxicity Assay to monitor cytotoxicity in HepG2 cells - 16 hour (AID 1224876); also: nearly all actives have a fitted effect of over 45% in size
Procedure, shortened: (§5)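 Fluorescent DNA-binding dye, 600 HepG2 cells/well, 5 h preincubation then compound in DMSO; same plates read at 0–40 h, 37 C.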

[17] = A CellTox Green Cytotoxicity Assay to monitor cytotoxicity in HepG2 cells - 24 hour (AID 1224878); also: nearly all actives have a fitted effect of over 45% in size
Procedure, shortened: as §5

[18] = A CellTox Green Cytotoxicity Assay to monitor cytotoxicity in HepG2 cells - 40 hour (AID 1224879); also: nearly all actives have a fitted effect of over 40% in size
Procedure, shortened: as §5

[19] = qHTS RealTime-Glo MT Cell Viability Assay in HepG2 cells - 32 hour (AID 1224877); also: nearly all actives have a fitted effect of over 55% in size
Procedure, shortened: as §1

[20] = qHTS RealTime-Glo MT Cell Viability Assay in HEK293 cells - 32 hour (AID 1224868)
Procedure, shortened: as §4
% is scaled to controls: 0 for no effect and ±100 for the full control effect.

Nc1ccccc1S(=O)(=O)O
inactive: Potency [1] | Potency [2] | outcome [3] | outcome [4] | Potency [5] | Potency [6] | activity change, positive = activation [7] 3.7% | Potency [8] | Potency [9] | Potency [10] | Potency [11] | Potency [12] | Potency [13] | max response [14] 0.0936% | Potency [15] | Potency [16] | Potency [17] | Potency [18]

CC(C)(CC(=O)O)C(=O)O
inactive: Potency [1] | Potency [2] | outcome [3] | outcome [4] | Potency [5] | Potency [6] | activity change, positive = activation [7] 3.63% | Potency [8] | Potency [10] | Potency [11] | Potency [12] | Potency [13] | max response [14] 0.211% | Potency [15] | Potency [19]

N=C(N)c1ccc(OCCCOc2ccc(C(=N)N)cc2)cc1
inactive: Potency [1] | Potency [2] | outcome [3] | outcome [4] | Potency [5] | Potency [6] | Potency [8] | Potency [20] | Potency [9] | Potency [10] | Potency [11] | Potency [12] | Potency [13] | max response [14] 1.81% | Potency [15] | Potency [19] | Potency [17] | Potency [18]

CC(C)(O)C(=O)c1ccccc1
inactive: Potency [1] | Potency [2] | outcome [3] | outcome [4] | Potency [5] | Potency [6] | activity change, positive = activation [7] 0.982% | Potency [8] | Potency [20] | Potency [10] | Potency [11] | Potency [12] | Potency [13] | max response [14] 1.69% | Potency [19] | Potency [18]

OCCOc1ccc(OCCO)cc1
inactive: Potency [1] | Potency [2] | outcome [3] | outcome [4] | Potency [5] | Potency [6] | activity change, positive = activation [7] 2.76% | Potency [8] | Potency [10] | Potency [11] | Potency [12] | Potency [13] | max response [14] 19.3% | Potency [15] | Potency [16] | Potency [19] | Potency [17] | Potency [18]

CCCCCCCCCCCCN(CCCCCCCCCCCC)CCCCCCCCCCCC
inactive: Potency [1] | Potency [2] | outcome [3] | outcome [4] | Potency [5] | Potency [6] | activity change, positive = activation [7] 5.6% | Potency [8] | Potency [9] | Potency [10] | Potency [11] | Potency [12] | Potency [13] | max response [14] 0.0553% | Potency [15] | Potency [16] | Potency [19] | Potency [18]

CCCCC(CC)COC(=O)c1ccccc1O (centres undefined)
inactive: Potency [1] | Potency [2] | outcome [3] | outcome [4] | Potency [5] | Potency [6] | activity change, positive = activation [7] 5.6% [at 42.5 µM] | Potency [8] | Potency [10] | Potency [11] | Potency [12] | Potency [13] | max response [14] 0.0024% | Potency [15] | Potency [16] | Potency [18]

CC(=O)OC/C=C(\C)CC/C=C(\C)CCC=C(C)C
inactive: Potency [1] | Potency [2] | outcome [3] | outcome [4] | Potency [5] | Potency [6] | activity change, positive = activation [7] 1.18% and 2.19% | Potency [8] | Potency [20] | Potency [10] | Potency [11] | Potency [12] | Potency [13] | max response [14] 12.3% and 2.35% | Potency [15] | Potency [16] | Potency [19] | Potency [17] | Potency [18]

CC1=CC(C)C(C=O)CC1 (centres undefined)
inactive: Potency [1] | Potency [2] | outcome [3] | outcome [4] | Potency [5] | Potency [6] | activity change, positive = activation [7] 0.053% | Potency [8] | Potency [20] | Potency [10] | Potency [11] | Potency [12] | Potency [13] | max response [14] -0.371% | Potency [15] | Potency [19] | Potency [17] | Potency [18]

O=C1CCCN1C1CCCCC1
inactive: Potency [1] | Potency [2] | outcome [3] | outcome [4] | Potency [5] | Potency [6] | activity change, positive = activation [7] -1.04% | Potency [8] | Potency [20] | Potency [10] | Potency [11] | Potency [12] | Potency [13] | Potency [15] | Potency [16] | Potency [19] | Potency [17] | Potency [18]

CC/C=C\CC/C=C/C(OCC)OCC
inactive: Potency [1] | Potency [2] | outcome [3] | outcome [4] | Potency [5] | Potency [6] | activity change, positive = activation [7] 2.27% | Potency [8] | Potency [20] | Potency [10] | Potency [11] | Potency [12] | Potency [13] | max response [14] 11.7% | Potency [15] | Potency [16] | Potency [19] | Potency [18]

Cn1cc(S(C)=O)c(=O)c2ccc(F)cc21 (centres undefined)
inactive: Potency [1] | Potency [2] | outcome [3] | outcome [4] | Potency [5] | Potency [6] | activity change, positive = activation [7] 0.0404% [at 42.5 µM] | Potency [8] | Potency [20] | Potency [10] | Potency [11] | Potency [12] | Potency [13] | Potency [15] | Potency [16] | Potency [19] | Potency [17] | Potency [18]

CN1CC(=O)NC1=N
inactive: Potency [1] | Potency [2] | outcome [3] | outcome [4] | Potency [5] | Potency [6] | activity change, positive = activation [7] 4.02% [at 42.5 µM] | Potency [8] | Potency [9] | Potency [10] | Potency [11] | Potency [12] | Potency [13] | max response [14] 9.12% | Potency [15] | Potency [16] | Potency [19] | Potency [17] | Potency [18]
